# Assay results published in PubChem BioAssay (EPA / NIEHS).
# Results filed as inconclusive are left out. The source made the active and inactive calls. Rule for the calls, unless noted: active = hit-call score of the fitted dose curve at least 0.9, where 1 is the maximum; inactive = score below 0.9.
# What was measured:
# [1] = target: Paired box protein Pax-6 (Homo sapiens) (UniProt P26367); assay: ATG_Pax6_CIS: Attagene CIS-FACTORIAL HepG2 Assay for human Paired Box 6 (PAX6) (AID 2282956); conditions: HepG2 CIS-FACTORIAL PAX6 reporter transcription, RNA readout; actives raise or lower the signal
# Outline: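 Transient MRTU transfection of HepG2 → compound exposure 24 h → TriZol RNA, oligo(dT) RT → PCR, 6-FAM primer extension, HpaI cut → capillary electrophoresis; activity fitted both directions against DMSO.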
# [2] = ATG_PXRE_CIS: Attagene CIS-FACTORIAL HepG2 Assay for human Pregnane X Receptor Element (PXRE) (AID 2282957); conditions: HepG2 Attagene CIS-FACTORIAL PXRE reporter, mRNA; actives raise or lower the signal
# Outline: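 Cis-element reporter mRNA in human hepatoma HepG2 cells is measured 24 h post-dosing by RT-PCR, primer-extension labeling and capillary electrophoresis; gain or loss of signal is fitted relative to DMSO.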
# [3] = ATG_PPRE_CIS: Attagene CIS-FACTORIAL HepG2 Assay for human Peroxisome Proliferator-activated Response Element (PPRE) (AID 2282958); conditions: HepG2 PPRE cis-element reporter, Attagene transcription factor profiling; actives raise or lower the signal
# Outline: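 Endogenous PPRE-driven transcription is measured in HepG2 cells carrying transfected multi-reporter constructs. Reporter transcripts are quantified by RT-PCR, HpaI digestion and capillary electrophoresis 24 h after dosing. DMSO baseline, bidirectional fit.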
# [4] = ATG_RORE_CIS: Attagene CIS-FACTORIAL HepG2 Assay for human RAR-related Orphan Receptor Element (RORE) (AID 2282959); conditions: HepG2 Attagene cis-factorial RORE reporter, mRNA; actives raise or lower the signal
# Outline: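 RORE reporter transcripts reflecting endogenous factor activity were read after 24 h compound exposure of transfected HepG2 cells, using reverse transcription, PCR, fluorescent labelling and capillary electrophoresis sizing. Gain or loss fitted against DMSO.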
# [5] = ATG_Sox_CIS: Attagene CIS-FACTORIAL HepG2 Assay for human SRY-box transcription factor (SOX) (AID 2282960); conditions: HepG2 Attagene cis-factorial SOX reporter, mRNA; actives raise or lower the signal
# Outline: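 Reporter transcripts, measured by RT-PCR and capillary electrophoresis of labelled fragments, report endogenous SOX transcription factor activity. Transiently transfected human HepG2 cells receive chemical for 24 h; changes in either direction are fitted relative to DMSO.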
# [6] = target: Transcription factor Sp1 (Homo sapiens) (UniProt P08047); assay: ATG_Sp1_CIS: Attagene CIS-FACTORIAL HepG2 Assay for human Specificity Protein 1 (Sp1) (AID 2282961); conditions: HepG2 Sp1 cis-reporter transcription, actives raise or lower the signal
# Outline: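 Read-out is reporter transcript level, measured by RT-PCR and fluorescent capillary electrophoresis after 24 h chemical treatment. System: transiently transfected HepG2 cells reporting endogenous transcription factor activity; gain or loss fitted against DMSO baseline.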
# [7] = ATG_SREBP_CIS: Attagene CIS-FACTORIAL HepG2 Assay for human Sterol Regulatory Element Binding (SREBP) (AID 2282962); conditions: HepG2 Attagene cis-factorial SREBP reporter, mRNA; actives raise or lower the signal
# Outline: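 Transfected HepG2 (cis-regulated reporter library, endogenous TFs) → compound 24 h → total RNA → oligo(dT) RT → reporter-specific PCR → FAM primer extension, HpaI cut → CE fluorescence. Fit bidirectional vs DMSO.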
# [8] = target: Signal transducer and activator of transcription 3 (Homo sapiens) (UniProt P40763); assay: ATG_STAT3_CIS: Attagene CIS-FACTORIAL HepG2 Assay for human Signal Transducer and Activator of Transcription 3 (STAT3) (AID 2282963); conditions: HepG2, Attagene cis-factorial STAT3 reporter transcription; actives raise or lower the signal
# Outline: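 Transcript-level reporter assay. HepG2 transient MRTU transfection, 24 h exposure, fluorescence detection after RT-PCR and CE; DMSO baseline.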
# [9] = ATG_TA_CIS: Attagene CIS-FACTORIAL HepG2 Assay for human TA Basal Promoter (AID 2282964); conditions: HepG2 Attagene CIS-factorial TA basal promoter reporter; actives raise or lower the signal
# Outline: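 HepG2 cells transiently transfected with multiple reporter units under cis promoter elements, reporting endogenous transcription factor activity; this endpoint tracks the TA basal promoter as background control. Reporter mRNA after 24 h dosing measured by RT-PCR/capillary electrophoresis; bidirectional fits versus DMSO.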
# [10] = ATG_TCF_b_cat_CIS: Attagene CIS-FACTORIAL HepG2 Assay for human T-Cell-Factor with beta-catenin (TCF/b-cat) (AID 2282965); conditions: HepG2 TCF/beta-catenin cis-reporter transcription, actives raise or lower the signal
# Outline: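 HepG2 cells transiently transfected with multiple cis-promoter-regulated reporter transcription units, so endogenous transcription factor activity is measured. Reporter mRNA read 24 hours after dosing by RT-PCR, fluorescent labelling and capillary electrophoresis; bidirectional fitting against DMSO.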
# [11] = ATG_TAL_CIS: Attagene CIS-FACTORIAL HepG2 Assay for human TAL Basal Promoter (AID 2282966); conditions: HepG2 Attagene cis-factorial TAL promoter reporter; actives raise or lower the signal;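 note: background control endpoint measuring basal TAL promoter reporter mRNA not a specific factor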
# Outline: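 In this cell-based multiplex, HepG2 liver cells bearing cis-promoter reporter constructs are dosed for 24 hours. Total RNA is reverse-transcribed and amplified, labelled fragments are sized by capillary electrophoresis, and signal changes are fitted bidirectionally versus DMSO.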
# [12] = ATG_TGFb_CIS: Attagene CIS-FACTORIAL HepG2 Assay for human Transforming Growth Factor (TGF) (AID 2282967); conditions: HepG2 Attagene CIS TGFb reporter, mRNA transcription; actives raise or lower the signal
# Outline: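 HepG2 cells transiently transfected with cis-promoter-driven multiple reporter units measure endogenous TF activity; reporter mRNA quantified at 24 h by RT-PCR, FAM labeling, HpaI digestion and capillary electrophoresis. Bidirectional fit vs DMSO.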
# [13] = target: Estrogen receptor (Homo sapiens) (UniProt P03372); assay: ATG_ERa_TRANS: Attagene TRANS-FACTORIAL HepG2 Assay for human Estrogen Receptor alpha (ERa) (AID 2282970; active = hit-call score of the fitted dose curve at least 0.9, where 1 is the maximum); conditions: HepG2 Attagene TRANS ERa GAL4 reporter, mRNA
# Outline: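 After 24 h of compound treatment, RNA from HepG2 cells bearing transfected GAL4-UAS reporter constructs is converted to cDNA, amplified and fluorescently labelled. Capillary electrophoresis resolves the ERa-linked reporter; DMSO serves as negative control.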
# [14] = target: X-box-binding protein 1 (Homo sapiens) (UniProt P17861); assay: ATG_Xbp1_CIS: Attagene CIS-FACTORIAL HepG2 Assay for human X-box Binding Protein 1 (XBP1) (AID 2282972); conditions: HepG2 XBP1 cis-element reporter, Attagene multiplex; actives raise or lower the signal
# Outline: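 HepG2, transient MRTU transfection (cis-promoter driven), 24 h compound exposure. Total RNA → oligo(dT) RT → PCR → 6-FAM labeling → HpaI cut → CE. Bidirectional fit vs DMSO.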
# [15] = ATG_M_19_TRANS: Attagene TRANS-FACTORIAL HepG2 Assay for M19 Transcription Factor (Internal Marker) (AID 2282974; active = hit-call score of the fitted dose curve at least 0.9, where 1 is the maximum); conditions: HepG2 Attagene TRANS-FACTORIAL M19 internal marker reporter
# Outline: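 Background-control readout: after 24 h chemical exposure of transfected HepG2 carrying GAL4-driven reporter units, RNA was reverse-transcribed, amplified, fluorescently labeled and sized by capillary electrophoresis; gain-of-signal fit against DMSO.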
# [16] = ATG_VDRE_CIS: Attagene CIS-FACTORIAL HepG2 Assay for human Vitamin D Receptor Element (VDRE) (AID 2282968); conditions: HepG2 VDRE cis-reporter transcription, actives raise or lower the signal
# Outline: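 RT-PCR/CE readout of reporter mRNA; HepG2, transient transfection, 24 h dosing; DMSO baseline; bidirectional analysis.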
# [17] = target: Nuclear receptor subfamily 1 group I member 3 (Homo sapiens) (UniProt Q14994); assay: ATG_CAR_TRANS: Attagene TRANS-FACTORIAL HepG2 Assay for human Constitutive Androstane Receptor (CAR) (AID 2282969; active = hit-call score of the fitted dose curve at least 0.9, where 1 is the maximum;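 note: activators raise reporter mRNA above DMSO so AC50 marks induction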); conditions: HepG2 Attagene TRANS-FACTORIAL CAR reporter
# Outline: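 HepG2 cells transiently transfected with multiplexed GAL4-UAS reporter units expressing chimeric NR-Gal4 proteins; compound exposure 24 h. Reporter mRNA measured by RT-PCR, 6-FAM labelling, HpaI digestion and capillary electrophoresis; gain-of-signal fitted against DMSO baseline.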
# [18] = ATG_GAL4_TRANS: Attagene TRANS-FACTORIAL HepG2 Assay for GAL4 (Internal Marker) (AID 2282976; active = hit-call score of the fitted dose curve at least 0.9, where 1 is the maximum); conditions: HepG2 Attagene TRANS GAL4 internal marker reporter
# Outline: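 RT-PCR/capillary electrophoresis readout of reporter mRNA. HepG2, transient MRTU transfection (GAL4-UAS reporters), 24 h compound exposure. Background-control endpoint, positive direction vs DMSO baseline.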
# [19] = target: Estrogen-related receptor gamma (Homo sapiens) (UniProt P62508); assay: ATG_ERRg_TRANS: Attagene TRANS-FACTORIAL HepG2 Assay for human Estrogen-Related Receptor gamma (ERRg) (AID 2282977; active = hit-call score of the fitted dose curve at least 0.9, where 1 is the maximum;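 note: hits increase reporter signal over DMSO so potencies reflect activators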); conditions: HepG2 Attagene TRANS reporter, ERRg transactivation
# Outline: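 Transfect HepG2 with multiple GAL4-UAS reporter transcription units; dose chemicals 24 h; isolate RNA, reverse-transcribe with oligo(dT), PCR-amplify, label with 6-FAM, digest with HpaI; size fragments by capillary electrophoresis. DMSO serves as negative control.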
# [20] = target: Steroid hormone receptor ERR1 (Homo sapiens) (UniProt P11474); assay: ATG_ERRa_TRANS: Attagene TRANS-FACTORIAL HepG2 Assay for human Estrogen-Related Receptor alpha (ERRa) (AID 2282971; active = hit-call score of the fitted dose curve at least 0.9, where 1 is the maximum); conditions: HepG2 Attagene TRANS reporter, ERRa transactivation
# Outline: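 Transfected HepG2, 24 h dosing, ERRa-Gal4 chimera driving GAL4-UAS reporter. Readout: reporter mRNA via RT-PCR plus capillary electrophoresis (fluorescence). Positive direction vs DMSO control.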
# Chain of Signal transducer and activator of transcription 3 (Homo sapiens) (P40763 whole entry, looked up): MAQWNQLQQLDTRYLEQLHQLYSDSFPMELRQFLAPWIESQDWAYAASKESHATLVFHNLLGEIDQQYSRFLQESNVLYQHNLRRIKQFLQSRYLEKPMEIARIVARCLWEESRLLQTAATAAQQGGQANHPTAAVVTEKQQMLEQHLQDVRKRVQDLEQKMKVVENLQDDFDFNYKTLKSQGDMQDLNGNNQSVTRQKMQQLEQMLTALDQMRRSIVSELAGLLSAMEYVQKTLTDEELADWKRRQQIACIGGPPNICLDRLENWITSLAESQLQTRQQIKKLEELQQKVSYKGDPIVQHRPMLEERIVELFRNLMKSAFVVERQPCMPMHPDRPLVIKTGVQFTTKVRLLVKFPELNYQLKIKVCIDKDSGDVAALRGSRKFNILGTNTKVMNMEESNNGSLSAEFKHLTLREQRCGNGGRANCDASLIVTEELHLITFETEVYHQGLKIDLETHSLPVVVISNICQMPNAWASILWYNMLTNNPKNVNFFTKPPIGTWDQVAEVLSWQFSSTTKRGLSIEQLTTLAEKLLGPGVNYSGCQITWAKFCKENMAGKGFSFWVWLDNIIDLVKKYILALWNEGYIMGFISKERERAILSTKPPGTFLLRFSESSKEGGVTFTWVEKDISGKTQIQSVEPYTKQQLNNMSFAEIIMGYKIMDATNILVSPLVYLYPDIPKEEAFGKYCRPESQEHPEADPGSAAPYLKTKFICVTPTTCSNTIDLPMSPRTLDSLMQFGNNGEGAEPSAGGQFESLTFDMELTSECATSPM
# Chain of Nuclear receptor subfamily 1 group I member 3 (Homo sapiens) (Q14994 whole entry, looked up, the tested form may be a part): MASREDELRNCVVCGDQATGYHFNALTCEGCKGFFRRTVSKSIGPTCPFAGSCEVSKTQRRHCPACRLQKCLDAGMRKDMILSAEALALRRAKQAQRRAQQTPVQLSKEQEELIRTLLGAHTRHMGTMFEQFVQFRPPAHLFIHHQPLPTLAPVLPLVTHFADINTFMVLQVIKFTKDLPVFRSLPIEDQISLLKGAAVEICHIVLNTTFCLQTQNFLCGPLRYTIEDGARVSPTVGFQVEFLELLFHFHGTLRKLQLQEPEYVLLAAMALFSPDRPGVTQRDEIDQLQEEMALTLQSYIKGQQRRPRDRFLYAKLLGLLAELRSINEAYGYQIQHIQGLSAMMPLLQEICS
# Chain of Paired box protein Pax-6 (Homo sapiens) (P26367 whole entry, looked up): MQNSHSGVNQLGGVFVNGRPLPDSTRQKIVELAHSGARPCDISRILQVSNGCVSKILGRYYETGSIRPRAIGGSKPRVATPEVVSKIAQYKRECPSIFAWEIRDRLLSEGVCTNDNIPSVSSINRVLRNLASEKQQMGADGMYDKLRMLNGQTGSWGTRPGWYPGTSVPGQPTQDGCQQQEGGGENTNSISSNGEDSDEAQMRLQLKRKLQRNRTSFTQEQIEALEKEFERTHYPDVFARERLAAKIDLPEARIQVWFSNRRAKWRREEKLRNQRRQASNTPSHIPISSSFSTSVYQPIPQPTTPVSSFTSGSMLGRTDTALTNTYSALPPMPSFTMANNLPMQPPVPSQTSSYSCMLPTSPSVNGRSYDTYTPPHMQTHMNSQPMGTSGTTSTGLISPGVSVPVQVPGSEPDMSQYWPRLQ
# Chain of X-box-binding protein 1 (Homo sapiens) (P17861 whole entry, looked up): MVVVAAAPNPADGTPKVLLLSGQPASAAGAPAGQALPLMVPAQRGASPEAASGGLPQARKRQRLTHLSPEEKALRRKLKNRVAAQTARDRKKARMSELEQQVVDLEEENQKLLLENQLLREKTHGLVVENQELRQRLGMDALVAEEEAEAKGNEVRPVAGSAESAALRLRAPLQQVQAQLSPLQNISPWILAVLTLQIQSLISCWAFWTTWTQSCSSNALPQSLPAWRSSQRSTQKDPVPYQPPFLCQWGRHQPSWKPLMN
# Chain of Transcription factor Sp1 (Homo sapiens) (P08047 whole entry, looked up): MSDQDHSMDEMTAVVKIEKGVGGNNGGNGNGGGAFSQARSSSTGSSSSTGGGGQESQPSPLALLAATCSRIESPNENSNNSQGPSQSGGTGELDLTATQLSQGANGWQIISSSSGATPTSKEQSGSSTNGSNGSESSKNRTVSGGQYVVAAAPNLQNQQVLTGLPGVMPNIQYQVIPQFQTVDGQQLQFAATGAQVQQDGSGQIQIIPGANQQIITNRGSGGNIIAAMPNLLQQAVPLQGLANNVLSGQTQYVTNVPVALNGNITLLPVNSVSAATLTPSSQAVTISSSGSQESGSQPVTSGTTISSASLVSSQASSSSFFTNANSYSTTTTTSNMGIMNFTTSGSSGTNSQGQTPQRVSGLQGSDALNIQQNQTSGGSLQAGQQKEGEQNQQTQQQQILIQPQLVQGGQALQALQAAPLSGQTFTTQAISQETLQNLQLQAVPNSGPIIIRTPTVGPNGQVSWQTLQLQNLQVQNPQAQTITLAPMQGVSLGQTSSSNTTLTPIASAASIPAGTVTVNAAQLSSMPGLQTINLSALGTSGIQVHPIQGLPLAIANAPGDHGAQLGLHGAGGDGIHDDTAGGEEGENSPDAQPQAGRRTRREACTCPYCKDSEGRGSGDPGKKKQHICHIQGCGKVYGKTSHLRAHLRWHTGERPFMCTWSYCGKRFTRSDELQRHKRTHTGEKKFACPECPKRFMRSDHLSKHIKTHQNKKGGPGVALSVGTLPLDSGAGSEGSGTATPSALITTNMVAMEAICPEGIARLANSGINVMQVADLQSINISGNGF
# Chain of Steroid hormone receptor ERR1 (Homo sapiens) (P11474 whole entry, looked up, the tested form may be a part): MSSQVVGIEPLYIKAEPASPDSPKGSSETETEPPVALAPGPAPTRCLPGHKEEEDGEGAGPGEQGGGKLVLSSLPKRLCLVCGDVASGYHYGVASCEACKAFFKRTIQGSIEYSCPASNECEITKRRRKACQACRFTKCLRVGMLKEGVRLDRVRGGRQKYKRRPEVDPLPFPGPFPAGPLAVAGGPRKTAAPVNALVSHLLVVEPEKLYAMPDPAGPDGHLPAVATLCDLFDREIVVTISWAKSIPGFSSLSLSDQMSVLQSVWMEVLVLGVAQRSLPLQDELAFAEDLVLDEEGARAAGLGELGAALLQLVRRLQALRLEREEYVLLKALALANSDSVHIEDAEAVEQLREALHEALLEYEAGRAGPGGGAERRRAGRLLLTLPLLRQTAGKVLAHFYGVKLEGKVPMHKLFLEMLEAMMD
# Chain of Estrogen receptor (Homo sapiens) (P03372 whole entry, looked up, the tested form may be a part): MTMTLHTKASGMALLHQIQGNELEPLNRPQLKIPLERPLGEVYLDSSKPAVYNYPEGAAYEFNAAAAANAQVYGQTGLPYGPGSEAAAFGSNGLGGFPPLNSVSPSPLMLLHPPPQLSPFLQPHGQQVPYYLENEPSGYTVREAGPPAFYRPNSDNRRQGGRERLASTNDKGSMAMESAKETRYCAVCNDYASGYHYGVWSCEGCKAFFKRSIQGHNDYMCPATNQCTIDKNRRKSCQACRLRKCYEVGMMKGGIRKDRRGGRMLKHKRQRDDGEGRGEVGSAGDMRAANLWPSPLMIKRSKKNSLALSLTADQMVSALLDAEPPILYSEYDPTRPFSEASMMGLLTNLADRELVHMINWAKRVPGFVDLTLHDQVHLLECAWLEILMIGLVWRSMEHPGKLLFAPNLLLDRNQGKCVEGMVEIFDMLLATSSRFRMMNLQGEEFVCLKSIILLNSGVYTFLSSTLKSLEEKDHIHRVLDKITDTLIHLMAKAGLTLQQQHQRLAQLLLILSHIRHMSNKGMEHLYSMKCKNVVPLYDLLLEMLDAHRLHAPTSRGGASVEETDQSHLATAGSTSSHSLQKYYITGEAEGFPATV
# Chain of Estrogen-related receptor gamma (Homo sapiens) (P62508 whole entry, looked up, the tested form may be a part): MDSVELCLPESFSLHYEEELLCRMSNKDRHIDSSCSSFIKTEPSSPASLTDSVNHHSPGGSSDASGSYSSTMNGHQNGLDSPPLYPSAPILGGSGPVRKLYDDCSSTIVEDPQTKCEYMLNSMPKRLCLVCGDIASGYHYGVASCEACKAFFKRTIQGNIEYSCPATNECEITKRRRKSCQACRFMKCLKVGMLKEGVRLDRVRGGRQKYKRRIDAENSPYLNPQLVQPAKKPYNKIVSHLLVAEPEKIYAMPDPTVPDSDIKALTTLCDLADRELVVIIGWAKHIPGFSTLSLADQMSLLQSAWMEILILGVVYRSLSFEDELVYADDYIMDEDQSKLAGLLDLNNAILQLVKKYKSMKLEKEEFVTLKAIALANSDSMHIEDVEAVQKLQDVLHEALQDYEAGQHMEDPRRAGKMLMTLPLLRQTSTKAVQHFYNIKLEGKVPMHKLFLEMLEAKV
compound,measurement,setting,value
NC(=Nc1ccccc1)Nc1ccccc1,AC50,[1],34.6 µM (active)
same,outcome,[2],inactive
same,outcome,[3],inactive
same,AC50,[4],29.5 µM (active)
same,outcome,[5],inactive
same,outcome,[6],inactive
same,outcome,[7],inactive
same,outcome,[8],inactive
same,outcome,[9],inactive
same,AC50,[10],6.54 µM (active)
same,outcome,[11],inactive
same,outcome,[12],inactive
same,outcome,[13],inactive
same,AC50,[14],57.2 µM (active)
same,outcome,[15],inactive
S=c1[nH]c2ccccc2s1,outcome,[1],inactive
same,AC50,[2],61.2 µM (active)
same,AC50,[3],28.5 µM (active)
same,outcome,[4],inactive
same,outcome,[5],inactive
same,AC50,[6],42.5 µM (active)
same,AC50,[8],63.2 µM (active)
same,outcome,[9],inactive
same,outcome,[10],inactive
same,outcome,[11],inactive
same,outcome,[12],inactive
same,outcome,[16],inactive
same,outcome,[17],inactive
same,outcome,[14],inactive
same,outcome,[18],inactive
same,outcome,[19],inactive
C/C=C/c1ccc(OC)cc1,outcome,[1],inactive
same,outcome,[2],inactive
same,outcome,[3],inactive
same,outcome,[4],inactive
same,outcome,[5],inactive
same,outcome,[6],inactive
same,outcome,[7],inactive
same,outcome,[8],inactive
same,outcome,[9],inactive
same,outcome,[10],inactive
same,outcome,[11],inactive
same,outcome,[12],inactive
same,outcome,[14],inactive
same,outcome,[15],inactive
N[C@@H](Cc1c[nH]c2ccccc12)C(=O)O,outcome,[1],inactive
same,outcome,[2],inactive
same,outcome,[3],inactive
same,outcome,[4],inactive
same,outcome,[5],inactive
same,outcome,[6],inactive
same,outcome,[8],inactive
same,outcome,[9],inactive
same,outcome,[10],inactive
same,outcome,[11],inactive
same,outcome,[12],inactive
same,outcome,[16],inactive
same,outcome,[14],inactive
same,outcome,[15],inactive
same,outcome,[18],inactive
CO[C@@H]1COCC[C@@H]1N[C@@H]1CC[C@@](C(=O)N2CCc3ncc(C(F)(F)F)cc3C2)(C(C)C)C1,outcome,[1],inactive
same,outcome,[2],inactive
same,outcome,[3],inactive
same,outcome,[4],inactive
same,outcome,[5],inactive
same,outcome,[6],inactive
same,outcome,[8],inactive
same,outcome,[9],inactive
same,outcome,[10],inactive
same,outcome,[11],inactive
same,outcome,[12],inactive
same,outcome,[16],inactive
same,outcome,[14],inactive
same,outcome,[15],inactive
same,outcome,[18],inactive
C=CCCCCCCCCCCCC,outcome,[1],inactive
same,outcome,[2],inactive
same,outcome,[3],inactive
same,outcome,[4],inactive
same,outcome,[5],inactive
same,outcome,[6],inactive
same,outcome,[8],inactive
same,outcome,[9],inactive
same,outcome,[10],inactive
same,outcome,[11],inactive
same,outcome,[12],inactive
same,outcome,[16],inactive
same,outcome,[17],inactive
same,outcome,[14],inactive
same,outcome,[15],inactive
CN(C)CCCN1c2ccccc2Sc2ccc(Cl)cc21,AC50,[1],15.9 µM (active)
same,outcome,[2],inactive
same,outcome,[3],inactive
same,outcome,[4],inactive
same,outcome,[5],inactive
same,outcome,[6],inactive
same,outcome,[8],inactive
same,outcome,[9],inactive
same,AC50,[10],7.68 µM (active)
same,outcome,[11],inactive
same,outcome,[12],inactive
same,AC50,[16],11.1 µM (active)
same,outcome,[14],inactive
CCCC[C@H]1CN(CC2CCOCC2)C(=O)OC12CCN(C1(C)CCN(C(=O)c3c(C)ncnc3C)CC1)CC2,outcome,[1],inactive
same,outcome,[2],inactive
same,outcome,[3],inactive
same,outcome,[4],inactive
same,outcome,[5],inactive
same,outcome,[6],inactive
same,outcome,[8],inactive
same,outcome,[9],inactive
same,outcome,[10],inactive
same,outcome,[11],inactive
same,outcome,[12],inactive
same,outcome,[16],inactive
same,outcome,[17],inactive
same,outcome,[20],inactive
same,outcome,[14],inactive
same,outcome,[15],inactive
